{"source": "PubChem BioAssay (NCI)", "note": "Several values for one entry are separate records, joined by “and”; a condition that tells them apart may be missing. Identical values can stand only once. The panel holds about 79,000 compounds, 15% with a hit somewhere; the sample as a whole holds those more often. Some structures have more than one record in an assay (separate samples or runs), and their calls can disagree. Activity calls are given as the source filed them. No stated cut-off is given here; in the data, active means growth inhibition above about 70%; inactive means the rest."}
{"assay": "NCI Yeast Anticancer Drug Screen. Data for the mlh1 rad18 strain (AID 175)", "conditions": "S. cerevisiae mlh1 rad18 strain growth inhibition; at 50.0 µM; stronger effect = higher value", "outline": "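Growth inhibition of the yeast strain was measured after compound exposure and expressed relative to vehicle-treated controls. The strain carries defined defects in DNA damage repair.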"}
{"smiles": "C[N+]1(C)CCC(c2ccccc2)(c2ccccc2)C(=O)C1", "growth inhibition": "24.1% (inactive) and -10.6% (inactive)"}
{"smiles": "NC(=O)SCC(=O)NNc1ccccc1", "growth inhibition": "51.5% (inactive) and 88.9% (active)"}
{"smiles": "Nc1ncnc2c(C3OC(CO)C(O)C3O)scc12", "note": "(stereo unspecified)", "growth inhibition": "39.4% (inactive)"}
{"smiles": "c1ccc(Cc2cc3ccccc3c3ccccc23)cc1", "growth inhibition": "82.5% (active)"}
{"smiles": "O=[N+]([O-])c1c(Cl)nc2ccccn12", "growth inhibition": "70.5% (active)"}
{"smiles": "COc1ccc(COc2ccc(C(=O)CCN3CCOCC3)cc2)cc1", "growth inhibition": "96.8% (active)"}
{"smiles": "O/N=C/c1cc(I)c(O)c(I)c1", "growth inhibition": "98.5% (active)"}
{"smiles": "COC1OC2COC(c3ccccc3)OC2C(O)C1OS(=O)(=O)c1ccc(C)cc1", "note": "(stereo unspecified)", "growth inhibition": "63.1% (inactive) and 0.65% (inactive)"}
{"smiles": "O=[N+]([O-])c1cc2c(cc1S(=O)(=O)O)C1C(C3C2C2(Cl)C(Cl)=C(Cl)C3(Cl)C2(Cl)Cl)C2(Cl)C(Cl)=C(Cl)C1(Cl)C2(Cl)Cl", "note": "(stereo unspecified)", "growth inhibition": "67.3% (inactive)"}
{"smiles": "CCOC(=O)Nc1c(C)cc(C)c(Br)c1C", "growth inhibition": "99.2% (active)"}
{"smiles": "c1ccc(C2=NC(c3ccccc3)=NS(S3=NC(c4ccccc4)=NC(c4ccccc4)=N3)=N2)cc1", "note": "(stereo unspecified)", "growth inhibition": "92.3% (active)"}
